Only some compounds are listed: those with a hit (about 11% of all), similar ones and a draw of the others.
Pf growth 96h: inhibits malaria parasite growth, 96 h; AID 504834; Potency, µM (doses to about 28.7 µM), without a hit: at the top dose activity change, negative = inhibition, hits mostly inhibitors; P. falciparum luciferase reporter growth, 96 h; hit rate 6.9% among 320,000
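Cell-based qHTS: luciferase-tagged P. falciparum in erythrocytes (2% hematocrit, 0.05% parasitemia final) incubated with compounds for 96 hours, 37 C, 5% CO2; luciferase detection reagent then added and luminescence measured.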
AMA1-RON2 inh: disrupts binding of P. falciparum AMA1 to RON2; Potency, µM (top dose mostly 58.2 µM), for inactives: top-dose activity change, negative = inhibition, usual class: inhibitors; hit rate 0.2% among 360,000; AlphaScreen AMA1-biotinylated RON2 peptide binding;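 note: 0% = vehicle wells and -100% = peptide control; nearly all actives have a fitted effect of over 45% in size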
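AMA1 (3D7) with his tag at 25 nM final met compounds first, then biotinylated RON2 peptide at 25 nM; detection used donor plus acceptor beads, 10 µg/mL apiece, read by AlphaScreen after 30 min at room temperature.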
HCV inh: blocks hepatitis C virus | Huh7.5.1 HCVcc-Cre infection, luciferase reporter, 44 h | Potency, µM (titrated, usually from 41.8 µM), for the others: top-dose activity change, negative = inhibition, most hits filed as inhibitors | hit rate 3.4% among 340,000 | AID 651820
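Seed cells (1,000/well) for 4 h; treat with compound and infect with HCVcc-Cre, moi about 0.5. Incubate 44 h, then detect luciferase activity.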
Pf growth 48h: P. falciparum growth inhibition at 48 hours (one generation); P. falciparum luciferase growth in erythrocytes, 48 h; Potency, µM (doses to about 28.7 µM), for inactives: top-dose activity change, negative = inhibition, hits mostly inhibitors; hit rate 5.9% among 310,000
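A one-generation exposure of luciferase-tagged malaria parasites in RPMI 1640/Albumax erythrocyte culture, 37 C and 5% CO2. Inhibition is inferred from decreased luminescence after adding detection reagent.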
Active calls of the source: *; u = inconclusive; x = no result given; [ ] = remark or other dose. Calls come from the whole dose curve; as a rule, active = well fitted curve in the direction sought with a large enough effect; inconclusive = small, poorly fitted or top-dose-only effect, or another doubt; inactive = no such curve, though single readings can be large; an effect the other way counts as inactive or inconclusive. Unless noted, % is set by controls: 0 for no effect and ±100 for the full control effect; potency is the fitted concentration of half-maximal effect.

SMILES | Pf growth 96h | AMA1-RON2 inh | HCV inh | Pf growth 48h
Cc1ccc(-n2nc3ccc(N)cc3n2)c(C)c1 | 1.7µM* | -15% | -4% | 98%
CN(CCc1ccccc1)C(=O)c1cccc(NC(=O)Cc2cccc(NC(=O)C3CCN(C(=O)c4ccccc4)CC3)c2)c1 | x | 0% | -18%[8.37 µM] | x
CCC(CC)N1CCN(C(=O)c2cc(OC)c(OC)c(OC)c2)CC1 | u | -23% | 18% | -1%
Cn1ncc2cc3c(Nc4ccc(Cl)cc4)cccc3nc21 | x | 54% | x | x
CC(C)(C)OC(=O)NCCCCCNC(=O)c1[nH]cnc1C(=O)N[C@@H](Cc1ccccc1)C(=O)OC(C)(C)C | x | 99% | 18% | x
CC(C)N(C(=O)CSc1nnc(-c2ccc3c(c2)OCO3)n1C)C(C)C | u | -13% | 5% | 3%
CN(C)c1c([N+](=O)[O-])cc(N2C(=O)C=CC2=O)cc1[N+](=O)[O-] | x | 4% | -7% | x
C[C@H](NC(=O)c1nc[nH]c1C(=O)NCc1ccc(CNC(=O)OC(C)(C)C)cc1)c1ccccc1 | u | 120% | 7.1µM* | 10µM*
CC(=O)c1ccc(S(=O)(=O)N2CCN(C(=O)c3ccc(COc4ccccc4)o3)CC2)cc1 | u | -6% | u | u
Cc1ccc2c(c1)C1CN(C)CCC1N2C(=O)CCCN1C(=O)c2cccc3cccc(c23)C1=O (centres undefined) | 3.7µM* | 7% | u | 1.9µM*
COc1ccc2nc(NC(=O)C3CCN(S(=O)(=O)c4cccnc4)CC3)sc2c1 | -8% | 0% | u | x
COCCN1Cc2cc3cc(C)ccc3nc2SC1=Nc1ccc(OC)cc1 | -22% | u | -20% | u
Clc1ccc(COC(Cn2ccnc2)c2ccc(Cl)cc2Cl)cc1 (centres undefined) | 1.9µM* | -1% | u | 2.1µM*
C=CCNC(=S)Nc1cccc(NC(=S)NCC=C)c1 | u | 41% | 4% | 13µM*
COC(=O)C1=C(c2cccc(OCc3ccccc3)c2)C[C@@H]2CC[C@H]1N2C(=O)NCc1ccccc1 | u | 6% | u | 13µM*
CC(=O)N1c2ccccc2C(C)(c2ccccc2)CC1(C)C (centres undefined) | x | -15% | -19% | 9.3µM*
COc1ccc(-c2csc(NC(=O)c3cccc(S(=O)(=O)N4CCN(C)CC4)c3)n2)cc1 | 12µM* | -24% | u | u
Cc1ccc2nc(-c3ccc4c(c3)OCCO4)cn2c1 | 67% | 6% | -10% | -89%
CCOC(=O)c1[nH]cnc1C(=O)N1CCC(C)CC1 | u | 13% | 7% | 28%
Cc1ccc(NC(=O)C(c2ccccc2)N2CCN(CC(=O)N3CCOCC3)CC2)cc1 (centres undefined) | -27% | 0% | 1% | u
COc1ccccc1CNC(=O)C1CCN(c2ncnc3c2nc2n3CCCCC2)CC1 | -14% | -3% | 12% | -9%
CCc1ccc(C(C)NC(=S)NCc2ccc(F)cc2)cc1 (centres undefined) | 15µM* | 24% | u | 13µM*
COc1ccc(C(=O)C[n+]2cc(-c3ccc(OC)cc3)n3c2CCCC3)cc1 | 1.5µM* | 0% | -6% | 1.2µM*
Cc1c2cnn(CC(=O)NCCCN3CC(C)CC(C)C3)c(=O)c2c(C)n1Cc1ccccc1Cl (centres undefined) | 6% | 0% | -19% | 6.6µM*
COc1ccc(-c2csc(NC(=O)C3CCCCN3S(=O)(=O)c3ccccc3)n2)cc1 (centres undefined) | 7.4µM* | -12% | u | u
SMILES | Pf growth 96h | AMA1-RON2 inh | HCV inh | Pf growth 48h
Cc1ccc(S(=O)(=O)N(C)CC(=O)OCC(=O)c2c(N)n(C)c(=O)n(C)c2=O)cc1 | 1% | -6% | 0% | 32%
COc1ccc(-c2csc(NC(=O)CS(=O)(=O)c3ccccc3)n2)cc1 | u | -8% | u | u
CN(c1ccccc1C(=O)Nc1cccc(Br)c1)S(=O)(=O)c1ccccc1 | 208% | 10% | -11% | -6%
COC(=O)C1=C(c2ccc(F)cc2F)C[C@@H]2CC[C@H]1N2C(=O)NCCCOC(C)C | u | -2% | 4% | -11%
COC(=O)C1=C(c2cccc(OC)c2OC)C[C@@H]2CC[C@H]1N2C(=O)NCc1ccc(F)cc1 | x | 10% | -29% | x
CCOc1ccccc1C(=O)N1c2ccccc2Sc2ccccc21 | u | -9% | 11µM* | x
CC(c1ccc(F)cc1)n1cc(C(=O)NCCN(C)C)nn1 (centres undefined) | 29% | 11% | -4% | 4%
CCOC(=O)Cc1csc(NC(=O)CN2CCCCC2)n1 | u | 2% | 24% | 4%
CN1CCN(CC(=O)N2c3ccccc3C(C)(c3ccccc3)CC2(C)C)CC1 (centres undefined) | 10µM* | 3% | u | u
COc1cccc(-c2nn(-c3ccc(C)cc3)cc2C(=O)N2CCc3cc(OC)c(OC)cc3C2)c1 | u | -25% | u | 9.3µM*
CCc1ccccc1NC(=O)Nc1cccn(Cc2ccccc2F)c1=O | -16% | -2% | 11µM* | u
CCOC(=O)C1=C(CSCc2ccccc2)NC(=O)NC1c1cc(C)ccc1C (centres undefined) | x | -10% | u | 13µM*
COc1cc(OC)cc(-c2sc3ccc(OC)cc3c2C#CC(C)(C)O)c1 | u | 3% | u | u
Cc1nn(Cc2ccccc2)c(Cl)c1C(=O)NC1CCCc2ccccc21 (centres undefined) | u | -3% | 35µM* | -19%
O=C(c1ccc(S(=O)(=O)N2CCOCC2)cc1)N1CCN(c2ccc(F)cc2)CC1 | x | 11% | 7% | -1%
CCC(C)c1ccc(O)c(N)c1 (centres undefined) | u | 42% | 0% | u
NC(=NCCc1ccccc1)NC(=O)c1cc(Cl)ccc1O | x | -10% | -7% | x
Cc1nc2c(-c3ccccc3)c(C)nn2c(C)c1CCC(=O)NC(C)CCc1ccco1 (centres undefined) | 10µM* | -6% | -16% | x
COc1ccc(C=NNc2nc3ccccc3s2)cc1 | x | 33% | 8% | x
COCCCNC(=O)c1c(N)n(-c2ccccc2)c2nc3ccccc3nc12 | u | 85% | 13µM* | u
Nc1nc(-c2c(Cl)cccc2Cl)no1 | 21% | 12% | -16% | 33%
O=C(/C=C/c1ccco1)Oc1cc(Br)cc(/C=N/NC(=O)c2ccccc2O)c1 | 30% | 10% | u | 1.9µM*
CCOc1ccc(-c2nnc(-c3ccncc3)o2)cc1 | 2.9µM* | 18% | -10% | 291%
CC(C)(C)C(=O)Nc1sc2c(c1-c1nc3ccccc3[nH]1)CCCC2 | u | 16% | u | 9.3µM*
CCCNc1nc2c(c(=O)[nH]c(=O)n2C)n1CCCc1ccccc1 | 15% | -2% | -3% | x
CCOc1cc([N+](=O)[O-])cc(/C=N/NC(=O)c2c(-c3ccccc3)noc2C)c1O | 13µM* | -36% | 2% | 18%
COc1ccc(C(=O)N/C(=C\c2ccccc2)C(=O)Nc2ccc(C(=O)NCC(=O)O)cc2)cc1 | u | 11% | 8% | u
O=C(CC1CCCC1)Nc1ccc(Cl)c(S(=O)(=O)N2CCOCC2)c1 | x | 7% | 11µM* | x
COCCNC(=O)c1c(NC(=O)c2ccc(Br)o2)n(Cc2ccccc2)c2nc3ccccc3nc12 | u | 12% | u | 13µM*
COc1ccc(OC)c(Nc2nc(-c3ccccc3O)nc3ccccc23)c1 | u | -30% | u | -3%

Screening data (PubChem)
